Assay results as given in PubChem BioAssay (NCATS).
Results filed as inconclusive are left out. Unmarked numbers belong to inactive results. The source made the active and inactive calls. The call rests on the fitted dose curve; in most records, active means well fitted curve in the direction sought with a large enough effect; inconclusive means small, poorly fitted or top-dose-only effect, or another doubt; inactive means no such curve, though single readings can be large or run the other way. Peptide text beside a SMILES is read from it.

Target: Protein phosphatase 1D (Homo sapiens) (UniProt O15297)
Sequence (O15297 whole entry, looked up): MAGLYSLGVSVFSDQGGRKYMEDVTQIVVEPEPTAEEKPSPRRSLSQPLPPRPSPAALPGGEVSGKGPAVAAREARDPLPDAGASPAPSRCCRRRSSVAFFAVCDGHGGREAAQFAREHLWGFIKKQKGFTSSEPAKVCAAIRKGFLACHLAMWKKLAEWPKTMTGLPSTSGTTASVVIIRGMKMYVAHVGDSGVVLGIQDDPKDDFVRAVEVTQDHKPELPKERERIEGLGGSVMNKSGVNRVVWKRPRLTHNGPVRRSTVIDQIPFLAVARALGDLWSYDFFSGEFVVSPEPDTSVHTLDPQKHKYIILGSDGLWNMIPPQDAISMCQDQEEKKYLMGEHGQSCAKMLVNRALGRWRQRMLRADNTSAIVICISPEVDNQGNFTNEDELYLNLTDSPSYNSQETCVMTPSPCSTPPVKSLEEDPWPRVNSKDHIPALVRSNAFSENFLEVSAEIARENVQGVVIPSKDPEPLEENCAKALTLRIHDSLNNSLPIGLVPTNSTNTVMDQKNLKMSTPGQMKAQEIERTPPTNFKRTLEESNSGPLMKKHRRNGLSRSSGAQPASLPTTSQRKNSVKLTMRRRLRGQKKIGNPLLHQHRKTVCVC
Experiment: Rhodamine-PBP qHTS Assay for Modulators of WT P53-Induced Phosphatase 1 (WIP1) (AID 1347425)
Conditions: recombinant WIP1, Rhodamine-PBP phosphate fluorescence, real-time; series mostly up to 57.5 µM; activity change, negative = inhibition: at the top concentration
Description: Assay Provider (PI): Nathan Coussens Ph.D.
National Center for Advancing Translational Sciences (NCATS), Rockville, MD
National Institute of Health (NIH), Bethesda, Maryland
WT P53-Induced Phosphatase 1 (WIP1) is a member of the magnesium-dependent serine/threonine protein phosphatase (PPM) family and is induced by P53 in response to DNA damage. In several human cancers, the WIP1 protein is overexpressed, which is generally associated with a worse prognosis. Although WIP1 is an attractive therapeutic target, no potent, selective, and bioactive small-molecule modulator with favorable pharmacokinetics has been reported. Phosphatase enzymes are among the most challenging targets for small molecules because of the difficulty of achieving both modulator selectivity and bioavailability. Another major obstacle has been the availability of robust and physiologically relevant phosphatase assays that are suitable for high-throughput screening.
Here, we describe two orthogonal biochemical WIP1 activity assays that utilize phosphopeptides from native WIP1 substrates. We optimized a RapidFire MS assay to quantify the enzymatically dephosphorylated peptide reaction product in a 384-well format. Additionally, a redshifted Rhodamine-PBP fluorescence assay was optimized in a 1,536-well format to enable real-time WIP1 activity measurements through the detection of the orthogonal reaction product, Pi. We validated these two optimized assays by quantitative high-throughput screening against the National Center for Advancing Translational Sciences (NCATS) Pharmaceutical Collection and used secondary assays to confirm and evaluate inhibitors identified in the primary screen.
SEQUENCE No. (e.g., 1, 2, 3, etc.); […] (e.g., Cells, Incubation, Reagent, etc.); VALUE; DESCRIPTION
1; Reagent; 3 uL; WIP1 (6.7 nM), Rh-PBP (13.3 uM), columns 1-48
3; Library Compounds; 23 nL; NCATS Pharmaceutical Collection, column 5-48
4; Control Compounds; DMSO in column 2, GSK2830371 (57.5 uM, final) in 3-fold serial dilutions in column 3, GSK2830371 (1.15 uM, final) in column 4
5; Time; 1 hr; incubation
6; Detection; fluorescence (f0); ViewLux, excitation filter = 525 nm, emission filter = 598 nm
7; Reagent; 1 uL; VEPP-pS-QETFS (40 uM), columns 2-48
8; Detection; fluorescence (f1); ViewLux, excitation filter = 525 nm, emission filter = 598 nm
NOTES (numbers refer to sequence above)
1 & 2; Black medium binding Greiner 1536-well plates (# 789176-F); assay buffer: 50 mM Tris-HCl pH 7.5, 30 mM MgCl2, 1mM TCEP, 0.1 mM EGTA, 75 ug/mL BSA; dispensed with a BioRaptr liquid handler (Beckman Coulter).
3 & 4; Kalypsys pintool (equipped with 1536 pinhead, Wako USA) transfer. Tip wash sequence: DMSO, methanol, 3 sec vacuum dry.
5; Room temperature incubation.
7; VEPPL-pS-QETFS in assay buffer dispensed with a BioRaptr; final reaction conditions: 5 nM WIP1, 10 uM VEPPL-pS-QETFS, 10 uM Rh-PBP, 50 mM Tris-HCl pH 7.5, 30 mM MgCl2, 1 mM TCEP, 0.1 mM EGTA, 75 ug/mL BSA.
8; Measurement taken at 1 min intervals for 11 min. Delta readout = f1 - f0.

SMILES | activity change, negative = inhibition | outcome
C=CCc1cc(OC)c(O)c(C(=O)NCCO)c1 | -5.64% | 
COc1cc(C(C)=O)ccc1OCCCN1CCC(c2noc3cc(F)ccc23)CC1 | 18.5% | 
N[C@@H](Cc1cc(I)c(Oc2cc(I)c(O)c(I)c2)c(I)c1)C(=O)O | -28.8% | 
COCCCN1CCC(NC(=O)c2cc(Cl)c(N)c3c2OCC3)CC1 | 3.71% | 
COC1=C(OC)C(=O)C(CCCCCCCCCCO)=C(C)C1=O | -0.395% | 
COc1cc2nc(N3CCN(C(=O)C4CCCO4)CC3)nc(N)c2cc1OC (stereo not given) | -13.7% | 
O=C(c1ccccc1)c1ccc2n1CCC2C(=O)O (stereo not given) | 1.47% | 
Nc1cc(C(Cl)=C(Cl)Cl)c(S(N)(=O)=O)cc1S(N)(=O)=O | -0.826% | 
Cc1nc(-c2ccc(OCC(C)C)c(C#N)c2)sc1C(=O)O | -11.1% | 
Cc1ccc(Nc2nccc(N(C)c3ccc4c(C)n(C)nc4c3)n2)cc1S(N)(=O)=O | 15.4% | 
Cc1cc2c(s1)Nc1ccccc1N=C2N1CCN(C)CC1 | 14.5% | 
O=C(NC(Cc1cc(=O)[nH]c2ccccc12)C(=O)O)c1ccc(Cl)cc1 (stereo not given) | -2.47% | 
S=c1nc[nH]c2nc[nH]c12 | 0.541% | 
CNC[C@H](O)c1ccc(O)c(O)c1 | -6.8% [at 23.8 µM] | 
COc1cc2c(N3CCN(C(=O)Nc4ccc(OC(C)C)cc4)CC3)ncnc2cc1OCCCN1CCCCC1 | 23.7% | 
Cc1nccn1CC1CCc2c(c3ccccc3n2C)C1=O (stereo not given) | -20.8% | 
Cc1nc(Nc2ncc(C(=O)Nc3c(C)cccc3Cl)s2)cc(N2CCN(CCO)CC2)n1 | 73.2% | 
COc1cc(OC)c(C(=O)CCCN2CCCC2)c(OC)c1 | 13.1% | 
O=C(NCCO[N+](=O)[O-])c1cccnc1 | 1.39% | 
CC[C@]1(O)C[C@H]2CN(CCc3c([nH]c4ccccc34)[C@@](C(=O)OC)(c3cc4c(cc3OC)N(C=O)[C@H]3[C@@](O)(C(=O)OC)[C@H](OC(C)=O)[C@]5(CC)C=CCN6CC[C@]43[C@@H]65)C2)C1 | 25.1% | 

SMILES | activity change, negative = inhibition | outcome
O=C(O)c1cc(=O)c2c(OCC(O)COc3cccc4oc(C(=O)O)cc(=O)c34)cccc2o1 | 7.93% | 
CN(C)C(=O)COC(=O)Cc1ccc(OC(=O)c2ccc(N=C(N)N)cc2)cc1 | 10.1% | 
Cc1ncc([N+](=O)[O-])n1CC(C)O (stereo not given) | 3.71% | 
CCCS(=O)c1ccc2nc(NC(=O)OC)[nH]c2c1 (stereo not given) | 3.09% | 
O=C(NCC1CCCCN1)c1cc(OCC(F)(F)F)ccc1OCC(F)(F)F (stereo not given) | 2.84% | 
COc1ccc2cc([C@H](C)C(=O)O)ccc2c1 | -11.7% | 
O=C(O)c1cn(-c2ccc(F)cc2)c2cc(N3CCNCC3)c(F)cc2c1=O | -0.154% [at 23.8 µM] | 
COC(=O)[C@H](Cc1ccccc1)NC(=O)[C@@H](N)CC(=O)O (H-Asp-Phe-OMe) | 7% | 
CCCCN(CCCC)CCC(O)c1cc2c(Cl)cc(Cl)cc2c2cc(C(F)(F)F)ccc12 (stereo not given) | 17.4% | 
COC(=O)N[C@H](C(=O)N[C@@H](Cc1ccccc1)[C@@H](O)CN(Cc1ccc(-c2ccccn2)cc1)NC(=O)[C@@H](NC(=O)OC)C(C)(C)C)C(C)(C)C | 18.9% | 
CN(c1nccc(=O)[nH]1)C1CCN(c2nc3ccccc3n2Cc2ccc(F)cc2)CC1 | 0.695% | 
COCCCOc1ccnc(CS(=O)c2nc3ccccc3[nH]2)c1C (stereo not given) | 10.1% | 
CC(C)Oc1ccc2c(=O)c(-c3ccccc3)coc2c1 |  | inactive
N=C(N=C(N)N)N1CCOCC1 | -7.49% | 
CCN(CC)CCOc1ccc(Cc2ccccc2)cc1 | 11.4% | 
c1ccc2[nH]c(-c3cscn3)nc2c1 | 3.84% | 
CC(C)c1nc(CN(C)C(=O)N[C@H](C(=O)N[C@@H](Cc2ccccc2)C[C@H](O)[C@H](Cc2ccccc2)NC(=O)OCc2cncs2)C(C)C)cs1 | 8.58% | 
CCCCc1ccc2nc(NC(=O)OC)[nH]c2c1 | 7.03% | 
CCCc1cc(=O)[nH]c(=S)[nH]1 | 8.42% | 
CC1(C)NC(=O)N(c2ccc([N+](=O)[O-])c(C(F)(F)F)c2)C1=O | 3.7% | 
